PubChem BioAssay AID2116 (The Scripps Research Institute Molecular Screening Center, 2009)
The source made the active and inactive calls. How the calls were made is not given here.

Target: Mucolipin-3 (Homo sapiens) (UniProt Q8TDD5)
Test: activators of mucolipin-3 and mucolipin-2 – cell-based, patch clamp, Fura-2 profiling panel (AID 2116)
Conditions: HEK293 cells expressing TRPML3-YFP, TRPML3 Fura-2 Imaging; Fura-2 340/380 ratio change, at 10 µM, stronger effect = higher value

Mucolipin-3 (Homo sapiens), sequence (Q8TDD5 whole entry, looked up): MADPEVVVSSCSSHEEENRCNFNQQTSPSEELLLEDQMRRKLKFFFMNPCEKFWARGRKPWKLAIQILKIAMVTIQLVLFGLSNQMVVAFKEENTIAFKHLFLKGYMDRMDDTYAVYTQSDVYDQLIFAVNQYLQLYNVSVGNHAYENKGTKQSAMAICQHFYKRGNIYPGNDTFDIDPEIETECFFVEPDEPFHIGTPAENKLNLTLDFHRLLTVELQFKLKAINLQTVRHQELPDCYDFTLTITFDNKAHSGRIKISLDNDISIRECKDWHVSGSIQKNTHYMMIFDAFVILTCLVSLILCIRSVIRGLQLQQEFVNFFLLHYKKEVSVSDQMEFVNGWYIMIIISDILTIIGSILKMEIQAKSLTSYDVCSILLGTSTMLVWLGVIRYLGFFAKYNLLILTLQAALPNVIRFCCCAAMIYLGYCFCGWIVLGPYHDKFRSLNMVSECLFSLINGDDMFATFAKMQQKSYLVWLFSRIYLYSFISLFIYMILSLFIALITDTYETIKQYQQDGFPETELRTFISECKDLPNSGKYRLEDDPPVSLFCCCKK

Row | SMILES | delta F ratio | outcome
1 | O=S(=O)(Nc1ccccc1N1CCOCC1)c1ccc(Cl)s1 | 0.93 | active; no effect on six other TRP channels
2 | Cc1ccc(N2CCN(S(=O)(=O)N3CCCCC3)CC2)c(C)c1 | 0.99 | active; no effect on six other TRP channels
3 | Cc1ccc(S(=O)(=O)Nc2ccccc2-c2ccccc2)cc1 | 0.51 | active; no effect on six other TRP channels
4 | O=S(=O)(NC1CCCCC1N1CCOCC1)c1ccc(Cl)cc1 (stereo not given) | 1.38 | active; no effect on six other TRP channels
5 | O=S(=O)(Nc1ccccc1N1CCCCC1)c1ccc(Cl)s1 | 1 | active; no effect on six other TRP channels
